Laboratory results: PubChem BioAssay (EPA / NIEHS)
Calls of active or inactive are those of the source. The calls were made as follows: active = hit-call score of the fitted dose curve at least 0.9, where 1 is the maximum; inactive = score below 0.9.

Assays:
[1] = ATG_E_Box_CIS: Attagene CIS-FACTORIAL HepG2 Assay for human Enhancer Box (E-box) (AID 2282936); settings: HepG2 E-box cis-reporter transcription, actives raise or lower the signal
In short: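 Transiently transfected HepG2, endogenous TF-driven reporters, 24 h dosing. Readout: RT-PCR plus capillary electrophoresis of fluorescent reporter fragments. Gain or loss of signal fitted bidirectionally against DMSO baseline.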

[2] = ATG_M_61_CIS: Attagene CIS-FACTORIAL HepG2 Assay for M61 Transcription Factor (Internal Marker) (AID 2282937); settings: HepG2 Attagene CIS-FACTORIAL M61 internal marker reporter; actives raise or lower the signal
In short: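 This endpoint serves as an internal background control within a multiplexed HepG2 cis-reporter panel. Cells are exposed for 24 h; reporter mRNA is amplified, fluorescently labelled and sized by capillary electrophoresis, with DMSO as negative control.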

[3] = ATG_M_19_CIS: Attagene CIS-FACTORIAL HepG2 Assay for M19 Transcription Factor (Internal Marker) (AID 2282939); settings: HepG2 Attagene CIS-FACTORIAL M19 internal marker reporter; actives raise or lower the signal
In short: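 In this multiplexed cell assay, transiently transfected HepG2 reporter units report endogenous transcription-factor activity; after 24 hours of treatment, labelled reporter cDNA fragments are quantified by capillary electrophoresis and fitted bidirectionally against DMSO.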

[4] = ATG_ERE_CIS: Attagene CIS-FACTORIAL HepG2 Assay for Estrogen Response Element (ERE) (AID 2282940); settings: HepG2 ERE cis-reporter, Attagene RNA transcript; actives raise or lower the signal
In short: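 Measuring endogenous transcription factor output, the assay doses transfected HepG2 cells for 24 hours and quantifies reporter transcripts by fluorescent RT-PCR and capillary electrophoresis, with DMSO as baseline.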

[5] = ATG_Ets_CIS: Attagene CIS-FACTORIAL HepG2 Assay for human Erythroblast Transformation Specific (ETS) (AID 2282941); settings: HepG2 ETS cis-reporter transcription; AC50: actives raise or lower the signal unless noted; outcome: actives raise or lower the signal unless noted
In short: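 Cis-regulated reporter mRNA induction in HepG2 (transient transfection), 24 h exposure, RT-PCR plus capillary electrophoresis detection; DMSO serves as negative control and baseline.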

[6] = molecular target: Hepatocyte nuclear factor 3-beta (Homo sapiens) (UniProt Q9Y261); assay: ATG_FoxA2_CIS: Attagene CIS-FACTORIAL HepG2 Assay for human Forkhead box A2 (FOXA2) (AID 2282942); settings: HepG2 cis-reporter transcription factor activity, 24 h; actives raise or lower the signal
Hepatocyte nuclear factor 3-beta (Homo sapiens), sequence (Q9Y261 whole entry, looked up): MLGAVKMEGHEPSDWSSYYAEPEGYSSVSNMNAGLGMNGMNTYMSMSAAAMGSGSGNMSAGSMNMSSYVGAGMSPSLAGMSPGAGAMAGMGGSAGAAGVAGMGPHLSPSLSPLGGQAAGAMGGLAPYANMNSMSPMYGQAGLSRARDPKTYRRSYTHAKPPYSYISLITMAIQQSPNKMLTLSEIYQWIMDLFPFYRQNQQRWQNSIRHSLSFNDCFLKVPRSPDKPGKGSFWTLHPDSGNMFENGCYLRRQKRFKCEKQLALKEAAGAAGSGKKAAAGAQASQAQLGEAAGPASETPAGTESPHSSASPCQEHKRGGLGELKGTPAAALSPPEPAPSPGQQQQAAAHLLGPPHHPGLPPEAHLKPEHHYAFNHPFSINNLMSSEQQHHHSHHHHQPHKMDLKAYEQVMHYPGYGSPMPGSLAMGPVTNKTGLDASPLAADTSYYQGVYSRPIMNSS
In short: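 Cells: HepG2, transient multiplex reporter transfection. Exposure 24 h. Detection: reporter-specific RT-PCR, fluorescent labelling, restriction digest, capillary electrophoresis. Analysis: bidirectional curve fit, DMSO as negative control.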

[7] = ATG_FoxO_CIS: Attagene CIS-FACTORIAL HepG2 Assay for human Forkhead box O (FoxO) (AID 2282943); settings: HepG2 Attagene cis-reporter, FoxO element, mRNA; actives raise or lower the signal
In short: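 Read-out: fluorescence of 6-FAM-labelled reporter cDNA fragments resolved by capillary electrophoresis. Transiently transfected HepG2 cells were dosed for 24 h; activity fitted in both directions relative to DMSO controls.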

[8] = ATG_GATA_CIS: Attagene CIS-FACTORIAL HepG2 Assay for human GATA Binding Protein (AID 2282944); settings: HepG2 GATA cis-element reporter, Attagene multiplex mRNA; actives raise or lower the signal
In short: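 Measures endogenous transcription factor-driven reporter mRNA in HepG2 cells transiently carrying cis-regulated constructs. 24 h dosing; RNA via oligo(dT) reverse transcription, PCR, HpaI digestion, capillary electrophoresis; fitted relative to DMSO.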

[9] = ATG_GLI_CIS: Attagene CIS-FACTORIAL HepG2 Assay for human Zinc Finger Protein GLI1 (AID 2282945); settings: HepG2, Attagene cis-factorial reporter mRNA, GLI element; actives raise or lower the signal
In short: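 Transiently transfected HepG2 cells report endogenous transcription factor activity via cis-element-driven reporter units. After 24 h compound exposure, reporter mRNA was measured by RT-PCR with capillary electrophoresis; bidirectional fitting against DMSO baseline.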

[10] = molecular target: Bile acid receptor (Homo sapiens) (UniProt Q96RI1); assay: ATG_IR1_CIS: Attagene CIS-FACTORIAL HepG2 Assay for human Nuclear Receptor Subfamily 1 Group H Member 4 (NR1H4), IR1 submotif (AID 2282946); settings: IR1 reporter transcription, actives raise or lower the signal
Bile acid receptor (Homo sapiens), sequence (Q96RI1 whole entry, looked up): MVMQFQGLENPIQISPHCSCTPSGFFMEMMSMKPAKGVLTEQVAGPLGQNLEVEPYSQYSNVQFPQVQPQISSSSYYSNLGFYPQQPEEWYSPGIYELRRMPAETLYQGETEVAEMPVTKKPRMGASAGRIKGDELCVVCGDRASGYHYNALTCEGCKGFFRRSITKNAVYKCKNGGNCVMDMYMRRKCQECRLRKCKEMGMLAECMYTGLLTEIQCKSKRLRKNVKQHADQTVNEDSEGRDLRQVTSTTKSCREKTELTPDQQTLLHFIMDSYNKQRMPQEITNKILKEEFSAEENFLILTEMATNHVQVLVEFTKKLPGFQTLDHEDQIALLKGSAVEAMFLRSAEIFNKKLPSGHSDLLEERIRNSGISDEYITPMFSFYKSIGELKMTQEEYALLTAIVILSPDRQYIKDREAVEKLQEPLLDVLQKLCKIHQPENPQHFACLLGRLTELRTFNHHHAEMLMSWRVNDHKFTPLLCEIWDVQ
In short: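 Fluorescence of capillary-separated, HpaI-digested RT-PCR reporter products gave IR1-element mRNA induction in HepG2 cells 24 h after dosing. Endogenous transcription factors drove the cis-regulated reporters; activity was fitted bidirectionally against DMSO.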

[11] = ATG_GRE_CIS: Attagene CIS-FACTORIAL HepG2 Assay for human Glucocorticoid Response Elements (GRE) (AID 2282947); settings: HepG2 GRE cis-reporter, Attagene multiplex mRNA; AC50: actives raise or lower the signal unless noted; outcome: actives raise or lower the signal unless noted
In short: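 Read-out: fluorescent reporter-transcript fragments separated by capillary electrophoresis after RT-PCR. Transiently transfected HepG2 cells carrying cis-element-driven reporter units were dosed for 24 h; gain or loss of signal fitted against DMSO control.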

[12] = ATG_ISRE_CIS: Attagene CIS-FACTORIAL HepG2 Assay for human Interferon Regulatory Factor 1 (IRF1) binding to an Interferon-Stimulated Response Element (ISRE) (AID 2282948); settings: HepG2 ISRE cis-reporter (Attagene), mRNA transcription readout; actives raise or lower the signal
In short: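 Multiplexed mRNA reporter readout in human liver HepG2 cells: cis-element-driven reporters transfected, compound added for 24 h, transcripts amplified, fluorescently labelled and sized by capillary electrophoresis; curve fitting bidirectional against DMSO.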

[13] = ATG_M_32_CIS: Attagene CIS-FACTORIAL HepG2 Assay for M32 Transcription Factor (Internal Marker) (AID 2282949); settings: HepG2 Attagene cis-factorial M32 reporter, mRNA; actives raise or lower the signal;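 also: background control marker of the multiplexed CIS panel rather than a real target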
In short: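 Transient MRTU transfection of HepG2; 24 h compound treatment; TriZol RNA, oligo(dT) RT, reporter PCR, 6-FAM primer extension, HpaI cut, CE. Gain/loss of signal vs DMSO.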

[14] = ATG_M_06_CIS: Attagene CIS-FACTORIAL HepG2 Assay for M06 Transcription Factor (Internal Marker) (AID 2282950); settings: HepG2 Attagene CIS-FACTORIAL M06 internal marker reporter; actives raise or lower the signal
In short: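 One of many multiplexed endpoints: HepG2 reporter mRNA after 24 h dosing, detected by RT-PCR and capillary electrophoresis fluorescence; gain or loss of signal analysed against DMSO.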

[15] = molecular target: Hypoxia-inducible factor 1-alpha (Homo sapiens) (UniProt Q16665); assay: ATG_HIF1a_CIS: Attagene CIS-FACTORIAL HepG2 Assay for human Hypoxia Inducible Factor 1 (HIF1A) (AID 2282951); settings: HepG2 Attagene cis-factorial HIF1a reporter transcription; actives raise or lower the signal
Hypoxia-inducible factor 1-alpha (Homo sapiens), sequence (Q16665 whole entry, looked up): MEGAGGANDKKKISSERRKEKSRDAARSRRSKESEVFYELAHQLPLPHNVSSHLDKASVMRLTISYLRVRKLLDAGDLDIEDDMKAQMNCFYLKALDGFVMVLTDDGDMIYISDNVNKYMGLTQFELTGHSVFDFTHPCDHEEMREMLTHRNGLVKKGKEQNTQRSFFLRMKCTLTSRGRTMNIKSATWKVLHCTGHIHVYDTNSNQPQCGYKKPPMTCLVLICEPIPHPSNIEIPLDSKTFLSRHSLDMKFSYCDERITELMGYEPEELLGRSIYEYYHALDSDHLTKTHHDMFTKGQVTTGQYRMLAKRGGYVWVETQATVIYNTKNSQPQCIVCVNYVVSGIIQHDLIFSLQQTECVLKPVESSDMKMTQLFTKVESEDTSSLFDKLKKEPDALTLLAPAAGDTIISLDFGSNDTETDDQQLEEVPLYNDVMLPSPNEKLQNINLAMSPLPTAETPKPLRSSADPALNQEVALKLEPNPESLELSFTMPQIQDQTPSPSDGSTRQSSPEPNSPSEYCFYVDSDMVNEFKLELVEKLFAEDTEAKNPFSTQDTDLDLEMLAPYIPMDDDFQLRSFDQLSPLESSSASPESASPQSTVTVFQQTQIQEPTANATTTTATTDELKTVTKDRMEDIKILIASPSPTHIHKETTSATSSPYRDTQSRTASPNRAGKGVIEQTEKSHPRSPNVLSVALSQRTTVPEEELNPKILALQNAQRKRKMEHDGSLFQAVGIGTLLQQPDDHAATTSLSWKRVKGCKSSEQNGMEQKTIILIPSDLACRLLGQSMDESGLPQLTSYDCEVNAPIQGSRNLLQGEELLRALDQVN
In short: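 HepG2, transient cis-reporter library, 24 h dosing. RNA → RT (oligo dT) → PCR → 6-FAM primer extension → HpaI → CE. Bidirectional curve fit vs DMSO.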

[16] = molecular target: Hepatocyte nuclear factor 6 (Homo sapiens) (UniProt Q9UBC0); assay: ATG_HNF6_CIS: Attagene CIS-FACTORIAL HepG2 Assay for human Hepatocyte Nuclear Factor 6 (HNF6) (AID 2282952); settings: HepG2 Attagene cis-factorial HNF6 reporter transcription; actives raise or lower the signal
Hepatocyte nuclear factor 6 (Homo sapiens), sequence (Q9UBC0 whole entry, looked up): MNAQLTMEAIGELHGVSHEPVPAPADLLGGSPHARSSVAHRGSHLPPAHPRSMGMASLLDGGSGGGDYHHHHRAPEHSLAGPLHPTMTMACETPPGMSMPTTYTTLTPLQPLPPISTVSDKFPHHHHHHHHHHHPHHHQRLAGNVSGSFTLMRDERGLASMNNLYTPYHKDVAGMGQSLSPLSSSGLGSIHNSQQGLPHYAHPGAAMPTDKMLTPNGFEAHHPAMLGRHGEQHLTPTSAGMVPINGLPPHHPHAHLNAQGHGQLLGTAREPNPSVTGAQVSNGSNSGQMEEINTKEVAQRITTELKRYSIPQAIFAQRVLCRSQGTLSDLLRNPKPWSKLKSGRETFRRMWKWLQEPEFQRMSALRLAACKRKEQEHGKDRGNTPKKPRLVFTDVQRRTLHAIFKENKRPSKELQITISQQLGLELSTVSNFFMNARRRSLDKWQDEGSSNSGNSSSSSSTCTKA
In short: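 Endogenous factor activity read in transiently transfected HepG2 via promoter-regulated reporter transcripts. RNA harvested 24 h post-dosing, reverse-transcribed, PCR-amplified, FAM-labelled, HpaI-digested and resolved by capillary electrophoresis; fitted in both directions against DMSO.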

[17] = molecular target: Heat shock factor protein 1 (Homo sapiens) (UniProt Q00613); assay: ATG_HSE_CIS: Attagene CIS-FACTORIAL HepG2 Assay for human Heat Shock Transcription Factor 1 (HSE) (AID 2282953); settings: HepG2 HSE cis-reporter, Attagene RNA transcription; actives raise or lower the signal
Heat shock factor protein 1 (Homo sapiens), sequence (Q00613 whole entry, looked up): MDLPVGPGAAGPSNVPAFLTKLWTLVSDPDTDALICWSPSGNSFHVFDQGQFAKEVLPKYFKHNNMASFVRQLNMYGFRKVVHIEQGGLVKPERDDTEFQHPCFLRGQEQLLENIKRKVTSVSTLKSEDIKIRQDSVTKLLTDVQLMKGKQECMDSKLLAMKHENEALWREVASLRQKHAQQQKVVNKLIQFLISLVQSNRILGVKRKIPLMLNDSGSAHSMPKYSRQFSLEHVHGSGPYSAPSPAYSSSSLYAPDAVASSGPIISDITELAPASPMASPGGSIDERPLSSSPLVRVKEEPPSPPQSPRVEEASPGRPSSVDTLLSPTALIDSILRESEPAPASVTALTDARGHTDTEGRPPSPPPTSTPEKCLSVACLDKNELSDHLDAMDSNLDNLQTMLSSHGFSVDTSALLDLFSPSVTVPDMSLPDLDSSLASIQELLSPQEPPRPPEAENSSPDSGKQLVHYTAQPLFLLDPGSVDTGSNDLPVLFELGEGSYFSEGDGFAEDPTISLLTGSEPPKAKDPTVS
In short: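 Using HepG2 with transfected cis-driven reporter constructs, compound effects on endogenous factor activity are scored as reporter mRNA change at 24 h. Detection: RT-PCR, HpaI digestion, capillary electrophoresis; bidirectional fitting to DMSO.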

[18] = ATG_MRE_CIS: Attagene CIS-FACTORIAL HepG2 Assay for human Metal Responsive Element (MRE) (AID 2282954); settings: HepG2 MRE cis-reporter transcription, Attagene multiplex; actives raise or lower the signal
In short: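 RT-PCR/capillary electrophoresis readout of reporter mRNA, 24 h post-dosing, in HepG2 cells transfected with multiplexed cis-regulated reporter constructs. Gain or loss of signal fitted bidirectionally against DMSO baseline.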

[19] = ATG_PBREM_CIS: Attagene CIS-FACTORIAL HepG2 Assay for human Phenobarbital-responsive Enhancer Module (PBREM) (AID 2282955); settings: HepG2 PBREM cis-reporter, Attagene multiplexed transcription; actives raise or lower the signal
In short: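 HepG2, transient MRTU transfection, 24 h dosing; RNA → oligo(dT) RT → PCR → 6-FAM extension → HpaI → CE. Bidirectional fit vs DMSO.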

[20] = ATG_EGR_CIS: Attagene CIS-FACTORIAL HepG2 Assay for human Early Growth Response 1 (EGR1) (AID 2282938); settings: HepG2 Attagene CIS-FACTORIAL EGR reporter mRNA; actives raise or lower the signal
In short: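 HepG2, transient MRTU transfection (cis promoters), 24 h compound. RNA → RT (oligo-dT) → PCR → 6-FAM labelling → HpaI cut → CE fluorescence. Bidirectional fit, DMSO baseline.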

Measured: outcome

Oc1c(Cl)ccc(Cl)c1Cl
inactive: [1] | [2] | [3] | [4] | [5] | [6] | [7] | [8] | [9] | [10] | [11] | [12] | [13] | [14] | [15] | [16] | [17] | [18] | [19]

NS(=O)(=O)O
inactive: [1] | [2] | [3] | [5] | [6] | [7] | [8] | [9] | [11] | [13] | [14] | [15] | [16] | [17] | [18] | [19]

FC1(F)C=CC(F)(F)C1(F)F
inactive: [1] | [2] | [3] | [5] | [7] | [8] | [10] | [11] | [12] | [13] | [14] | [15] | [16] | [17] | [18] | [19]

O=C(O)CN(CCCN(CC(=O)O)CC(=O)O)CC(=O)O
inactive: [1] | [2] | [3] | [4] | [5] | [6] | [7] | [8] | [9] | [10] | [11] | [12] | [13] | [14] | [15] | [16] | [17] | [18] | [19]

CCO[Si](CCC1CCC2OC2C1)(OCC)OCC (configuration not stated)
inactive: [1] | [2] | [20] | [3] | [5] | [7] | [8] | [10] | [11] | [12] | [13] | [14] | [15] | [16] | [17] | [18] | [19]
